Compound activity as filed in PubChem.
KB-V1 cytotox = qHTS assay for MDR1-selective chemotherapeutics: Primary screen using the drug-selected MDR subline cells KB-V1; actives 3.4% (n = 400,000); AID 1347076, 2019; Potency, µM (series often up to 46.1 µM), most hits filed as cytotoxic; KB-V1 MDR cells viability, CellTiter-Glo, 72 h; note: % is set by controls: 0 for no effect and ±100 for the full control effect; nearly all actives have a fitted effect of over 60% in size
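Drug-selected KB-V1 cells, grown in DMEM lacking phenol red with 10% FBS, receive compound titrations; after three days at 37 degrees C, surviving cell ATP is quantified by CellTiter-Glo luminescence and responses normalized and curve-fitted.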
MCF10A rerep = A quantitative high throughput screen for small molecules that induce DNA re-replication in MCF 10a normal breast cells; actives 2.9% (n = 350,000); AID 624296, 2012; Potency, µM (top dose mostly 46.1 µM), for inactives: at the highest dose activity, positive = re-replication, most hits filed as activators; MCF 10A DNA re-replication, Hoechst nuclear intensity, 48 h; note: % of control where 0% means no effect; nearly all actives have a fitted effect of over 50% in size
KB-3-1 tox = qHTS assay for MDR1-selective chemotherapeutics: Primary screen using the parental adenocarcinoma cell KB-3-1; KB-3-1 viability, CellTiter-Glo ATP luminescence, 72 h; Potency, µM (series often up to 46.1 µM), actives largely listed as cytotoxic; actives 1.4% (n = 400,000); AID 1347075, 2019; note: % is set by controls: 0 for no effect and ±100 for the full control effect; nearly all actives have a fitted effect of over 60% in size
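72 h, 37 °C compound treatment of KB-3-1 parental cells; CellTiter-Glo added, 10 min, luminescence read. Data corrected against DMSO-only plates and normalized before curve fitting.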
ELG1 DNA repair = qHTS screen for small molecules that inhibit ELG1-dependent DNA repair in human embryonic kidney (HEK293T) cells expressing luciferase-tagged ELG1; Potency, µM (highest dose often 46.1 µM), inactives show at the highest dose activity change, negative = inhibition, most hits filed as inhibitors; HEK293T ELG1-luciferase reporter, luminescence, 16 h; DNA damage induced by 5-fluorouridine; actives 2.3% (n = 330,000); note: % is set by controls: 0 for no effect and ±100 for the full control effect; nearly all actives have a fitted effect of over 55% in size
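Cells (2,000 per well) received 5-fluorouridine plus test compound or DMSO and were incubated 16 hr at 37 °C, 5% CO2. Luciferase activity was read by luminescence 30 min after ONE-Glo addition; signal suppression marked inhibition of damage-induced ELG1 function.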
SW480 rerep = A quantitative high throughput screen for small molecules that induce DNA re-replication in SW480 colon adenocarcinoma cells; Potency, µM (doses to about 46.1 µM), inactives show top-dose re-replication activation, most hits filed as activators; AID 624297, 2012; SW480 DNA re-replication, Hoechst DNA content imaging, 48 h; actives 1.8% (n = 340,000); note: % of control where 0% means no effect; nearly all actives have a fitted effect of over 55% in size
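Image-based read-out: total Hoechst fluorescence of nuclei (405 nm excitation, 500-530 nm emission), with hits raising the fraction of high-intensity nuclei. SW480 colon cells incubated 48 hr with compounds at 37 C.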
* marks the source's active call; other numbers are inactive results; i = inactive; ? = inconclusive; . = no result given. In the library only some 8.1% were active in any assay of this set; here they are far more common. Calls come from the whole dose curve; as a rule, active = well fitted curve in the direction sought with a large enough effect; inconclusive = small, poorly fitted or top-dose-only effect, or another doubt; inactive = no such curve, though single readings can be large; an effect the other way counts as inactive or inconclusive. Potency is the fitted concentration of half-maximal effect.

SMILES | KB-V1 cytotox | MCF10A rerep | KB-3-1 tox | ELG1 DNA repair | SW480 rerep
Cc1ccc2sc(N(CCCN(C)C)C(=O)c3ccc(Br)s3)nc2c1C | ? | 13µM* | ? | ? | -63.5%
CCN1C(=O)/C(=C/c2nc3ccccc3c(=O)n2-c2ccccc2)c2ccccc21 | i | ? | 23.1µM* | ? | ?
Clc1ccc(-c2cn(-c3ccccc3)c3[n+]2CCS3)cc1 | i | 14.4% | 13µM* | -11.5% | 9.4%
COc1ccc(Cl)cc1NC(=O)CN1CCC(NC(=O)C2CC2)CC1 | i | 4.7% | i | 9.2µM* | -13.5%
COc1ccc(S(=O)(=O)Nc2ccc3c(c2)OCO3)cc1OC | i | 1.6% | i | 12.3% | 4.9%
COc1ccc2[nH]c(C)c(CCNC(=S)Nc3cccc(C)c3)c2c1 | i | -4.1% | i | ? | ?
Cc1ccc(-n2c(C)cc(/C=N/NC(=O)Cn3c4ccccc4c(=O)c4ccccc43)c2C)cc1 | i | 14.6µM* | i | -19.2% | 11.6µM*
CC(C)Cc1ccc(C(C)C(=O)Nc2ccccc2O)cc1 (stereo not given) | ? | 12.0% | 20.6µM* | 5.8µM* | -70.9%
NC(=O)c1sc2nc3c(c(-c4ccc(Cl)cc4)c2c1N)CCCC3 | 2.91µM* | ? | ? | ? | ?
CCOC(=O)c1c(C)[nH]c(C(=O)OCC(=O)Nc2sccc2C(N)=O)c1C | ? | 20.6µM* | i | ? | ?
C=CCNC(=O)/C(C#N)=C/c1c(N2CCN(c3cccc(Cl)c3)CC2)nc2c(C)cccn2c1=O | ? | 20.6µM* | i | -24.4% | 4.2%
C/C=C/c1ccc(OCC(=O)Nc2ccncc2)c(OC)c1 | i | -3.7% | ? | 5.2% | -2.5%
CCc1cc2c(CN(C)Cc3ccccc3F)cc(=O)oc2cc1O | 11.6µM* | 18.4µM* | ? | -16.8% | ?
O=c1c2sc3nc(N4CCOCC4)c4c(c3c2ncn1CCc1ccccc1)CCCC4 | 2.31µM* | ? | i | -5.8% | -6.6%
CCCOc1ccc(NC(=O)C(=O)NCCCN2CCOCC2)cc1 | ? | . | i | . | .
CC(=O)c1c(C)oc2c1cc(NS(=O)(=O)c1ccc(Br)cc1)c1ccccc12 | ? | . | 5.17µM* | . | .
CN1CCN(c2ccc(Cl)cc2NC(=O)c2ccc(S(=O)(=O)N(C)C)cc2)CC1 | i | 18.7% | i | 8.7% | 11.2µM*
CC(=O)c1ccc(-n2cc(-c3ccc(C(C)(C)C)cc3)[n+]3c2SCCC3)cc1 | i | -47.8% | ? | 7.3µM* | -12.4%
C[C@@H](C(=O)NCC1CC1)[C@@H]1C[C@@]1(C)[C@@H](NC(=O)OCc1ccccc1)c1ccccc1 | i | 8.1% | i | -5.2% | ?
C=CCC[C@@H](Cc1ccc(F)cc1)C(=O)OC[C@H](Cc1c[nH]c2ccccc12)NC(=O)[C@H](CC=C)CC(=O)N(CCO)Cc1ccccc1 | i | ? | i | 18.3µM* | ?
COc1cccc(CN(C)Cc2cc(=O)oc3c(C)c(C)ccc23)c1 | i | 13.3% | 16.4µM* | ? | -9.9%
CN(CC(=O)Nc1cccc(F)c1)C(=O)c1ccccc1OCCOc1ccccc1 | ? | 7.5% | i | -14.6% | 0.5%
Cc1cc(C(=O)CCC(=O)Nc2cccc(F)c2)c(C)s1 | i | . | i | . | .
Cc1ccc(NC(=O)N2CCC(C(=O)c3ccc(F)cc3)CC2)cc1 | 23.1µM* | 10.7% | i | -10.9% | -1.8%
O=C(CSc1nnc(-c2ccco2)n1-c1ccccc1Cl)Nc1cccc(C(=O)O)c1 | i | 1.5% | i | 18.1% | 12.3%
SMILES | KB-V1 cytotox | MCF10A rerep | KB-3-1 tox | ELG1 DNA repair | SW480 rerep
CC(C)(C)C1CCc2c(sc(NC(=O)CSc3ncn[nH]3)c2C#N)C1 (stereo not given) | 16.4µM* | ? | ? | ? | ?
COc1ccc(-c2csc3ncnc(N4CCN(c5cccc(C)c5C)CC4)c23)cc1 | ? | 19.4% | i | ? | -2.4%
COc1ccc(C2=Nc3nc(-c4ccccc4)cn3C(c3ccc(OC)cc3)C2)cc1 (stereo not given) | i | ? | i | -27.0% | 16.4µM*
Cn1c2c(c(=O)n(C)c1=O)C(c1cc(Br)ccc1F)CC(=O)N2 (stereo not given) | i | . | i | . | .
O=C(c1cn(Cc2ccccc2)nc1-c1ccccc1)N1CCN(c2ccccn2)CC1 | ? | 5.0% | 10.3µM* | ? | ?
Cc1c(Cl)cccc1NC(=O)CN1C(=O)CCn2nc(-c3cccn3C)cc21 | i | . | i | . | .
CCn1c(=N)c(S(=O)(=O)c2ccccc2)cc2c(=O)n3ccccc3nc21 | i | 6.51µM* | i | 12.2% | 2.0%
Cc1ccc(-c2csc(=Nc3cccnc3)n2CCCN2CCCC2=O)cc1C | ? | 24.6% | ? | ? | 9.5%
COC(=O)CSC1=C(C#N)C(c2ccc(F)cc2)CC(=O)N1 (stereo not given) | i | 1.0% | i | -11.9% | -2.9%
Cc1cc(=O)oc2cc(O)cc(OCc3ccccc3)c12 | 14.6µM* | 20.6µM* | ? | . | ?
CC1CCc2c(sc(NC(=O)CSc3ncn[nH]3)c2C#N)C1 (stereo not given) | i | 18.4µM* | ? | -23.0% | 5.1%
C[C@@H]1CN([C@H](C)CO)C(=O)CCCn2nncc2CO[C@H]1CN(C)S(=O)(=O)c1cccc(C#N)c1 | i | . | i | . | .
COc1ccc(Cl)cc1NC(=O)c1[nH]c(C)c(C(C)=O)c1C | i | -10.4% | i | 20.4% | -27.5%
COc1ccc(S(=O)(=O)N2CCOCC2)cc1NC(=O)CN1CCC(Cc2ccccc2)CC1 | 11.6µM* | ? | i | ? | ?
O=C(NNC(=O)c1cc2ccccc2[nH]1)OCc1ccccc1 | ? | 21.2% | i | ? | 0.8%
c1ccc(-n2cnc3cc(NCc4cccs4)ccc32)cc1 | 10.3µM* | ? | ? | ? | 13µM*
Cc1ccc2cc3c(N)nn(C(=O)c4cccc(F)c4)c3nc2c1 | i | . | i | . | .
CC(C)c1cc(N2CCN(C(=O)c3ccco3)CC2)n2c(nc3ccccc32)c1C#N | i | 23.1µM* | i | -19.2% | 28.7%
C=CCn1c(-c2cc(OC)c(OC)c(OC)c2)n[nH]c1=S | ? | -18.2% | i | -1.2% | -3.6%
Cc1c(NC(=O)c2cccc(-c3cc4ccccc4oc3=O)c2)cccc1-c1nc2ncccc2o1 | i | 0.5% | i | 13µM* | -3.8%
CCOC(=O)c1c(NC(=O)COC(=O)/C=C/c2ccccc2)sc(C(=O)NC)c1C | i | -1.9% | i | 4.9% | -10.6%
